# Results filed as inconclusive are left out. Entries that show only a call come without a potency. Where a structure was tested more than once in an assay, its records may differ in their call. The source made the active and inactive calls. Unless noted, the call rests on the fitted dose curve; in most records, active means well fitted curve in the direction sought with a large enough effect; inconclusive means small, poorly fitted or top-dose-only effect, or another doubt; inactive means no such curve, though single readings can be large; an effect the other way counts as inactive or inconclusive.
# Assays:
# [1] = target: Chromobox protein homolog 1 (Homo sapiens) (UniProt P83916); test: qHTS Validation Assay for Inhibitors of HP1-beta Chromodomain Interactions with Methylated Histone Tails (AID 488953); further: nearly all actives have a fitted effect of over 50% in size; further: potency means the concentration at half of the fitted maximal effect
# Outline: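 Compounds pinned into a preassembled complex of HP1-beta and trimethyl-K9 histone H3(1-18) biotin peptide (50 nM each; PBS pH 7.4, 0.01% Tween-20). After 30 min, bead-based AlphaScreen detection followed.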
# [2] = target: Methanococcus maripaludis chaperonin (MmCpn) (UniProt Q6LX38); test: High-Throughput Screening for Modulators of Cytosolic Chaperonin Activity: MmCpn Primary Screen (AID 488978);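 further: 50 nM MmCpn enzyme hydrolysing 30 µM ATP at 37 °C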
# Chain of Methanococcus maripaludis chaperonin (MmCpn) (Q6LX38 1-543): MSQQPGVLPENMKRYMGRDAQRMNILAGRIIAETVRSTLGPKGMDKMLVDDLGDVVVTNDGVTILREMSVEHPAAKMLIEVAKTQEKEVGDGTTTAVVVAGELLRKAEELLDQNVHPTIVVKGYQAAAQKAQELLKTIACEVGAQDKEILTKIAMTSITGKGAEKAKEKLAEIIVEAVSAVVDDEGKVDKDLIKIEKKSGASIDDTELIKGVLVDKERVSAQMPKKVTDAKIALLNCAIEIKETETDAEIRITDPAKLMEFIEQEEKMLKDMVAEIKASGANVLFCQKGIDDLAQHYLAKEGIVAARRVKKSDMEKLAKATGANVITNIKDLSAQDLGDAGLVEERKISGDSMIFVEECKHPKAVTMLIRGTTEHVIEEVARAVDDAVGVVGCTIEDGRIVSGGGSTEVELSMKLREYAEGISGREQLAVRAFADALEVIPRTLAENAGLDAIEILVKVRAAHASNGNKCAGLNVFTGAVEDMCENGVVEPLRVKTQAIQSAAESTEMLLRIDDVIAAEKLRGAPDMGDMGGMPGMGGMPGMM
# Outline: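 MmCpn (50 nM final) was preincubated with compound 5 min at RT, then 30 uM ATP (final) was added and the reaction ran 10 min at 37C. ADP produced was detected by Transcreener HTRF (ex 320 nm; em 590/665 nm).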
# [3] = target: D(1A) dopamine receptor (Homo sapiens) (UniProt P21728); test: HTS Assay for Allosteric Agonists of the Human D1 Dopamine Receptor: Primary Screen for Agonists (AID 488981); further: potency means the concentration at half of the fitted maximal effect
# Chain of D(1A) dopamine receptor (Homo sapiens) (P21728 whole entry, looked up): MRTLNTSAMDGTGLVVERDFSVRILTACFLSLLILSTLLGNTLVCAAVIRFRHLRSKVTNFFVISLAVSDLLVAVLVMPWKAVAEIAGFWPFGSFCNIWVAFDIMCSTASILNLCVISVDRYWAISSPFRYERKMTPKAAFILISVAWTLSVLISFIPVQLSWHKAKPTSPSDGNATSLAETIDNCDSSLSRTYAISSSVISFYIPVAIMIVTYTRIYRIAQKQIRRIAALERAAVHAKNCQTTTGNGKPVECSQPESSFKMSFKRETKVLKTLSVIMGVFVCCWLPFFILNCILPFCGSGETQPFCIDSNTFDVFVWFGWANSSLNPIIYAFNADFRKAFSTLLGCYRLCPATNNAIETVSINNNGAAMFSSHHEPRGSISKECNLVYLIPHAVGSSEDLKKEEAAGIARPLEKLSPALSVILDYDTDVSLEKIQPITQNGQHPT
# Outline: (§1)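 Tetracycline-induced HEK293 Trex D1 cells with forced coupling to calcium, loaded with no-wash calcium dye; kinetic fluorescence read 180 s after compound addition for agonism, then a further 180 s after an EC20 dopamine challenge for potentiation.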
# [4] = target: D(1A) dopamine receptor (Homo sapiens) (UniProt P21728); test: HTS Assay for Allosteric Agonists of the Human D1 Dopamine Receptor: Primary Screen for Potentiators (AID 488982)
# Outline: as §1
# [5] = target: D(1A) dopamine receptor (Homo sapiens) (UniProt P21728); test: HTS Assay for Allosteric Agonists of the Human D1 Dopamine Receptor: Primary Screen for Antagonists (AID 488983);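 further: calcium flux response to an EC80 dopamine challenge measured with no-wash dye; nearly all actives have a fitted effect of over 65% in size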; further: potency means the concentration at half of the fitted maximal effect
# Outline: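 In this primary screen, compounds are applied to calcium-dye-loaded HEK293 T-REx cells with force-coupled D1 expression induced overnight at 30 C. An EC80 of dopamine follows the 180 s compound phase, and calcium is monitored for a further 180 s.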
# [6] = target: ATP-dependent 6-phosphofructokinase (Trypanosoma brucei brucei) (UniProt O15648); test: qHTS Assay to Find Inhibitors of T. brucei phosphofructokinase: hit validation (AID 492961); further: series mostly up to about 51 µM
# Outline: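 Luminescence from ADP-Glo reports ADP generated as T. brucei PFK (1.25 nM) phosphorylates 0.5 mM fructose-6-phosphate using 0.1 mM ATP. Reactions ran 45 min at room temperature, pH 8.0.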
# [7] = qHTS for Inhibitors of Cell Surface uPA Generation: Validation Assay (AID 493164);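 further: RAW 264.7 macrophage cells exposed to compound for 18 h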
# Outline: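 Compounds are titrated over seven points (2.45 nM–38.3 uM final) onto pre-plated RAW 264.7 cells and incubated for 18 h. Retained intracellular ATP, measured with ATP-Lite, indicates blocked lethal factor entry.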
# [8] = target: Peptidyl-prolyl cis-trans isomerase NIMA-interacting 1 (Homo sapiens) (UniProt Q13526); test: qHTS Validation Assay to Find Inhibitors of Pin1 (AID 504536; active means well fitted inhibition curve with a large enough effect in the polarisation, with a control signal flat, not every such curve was filed as active; the % refers to the polarisation)
# Chain of Peptidyl-prolyl cis-trans isomerase NIMA-interacting 1 (Homo sapiens) (Q13526 whole entry, looked up): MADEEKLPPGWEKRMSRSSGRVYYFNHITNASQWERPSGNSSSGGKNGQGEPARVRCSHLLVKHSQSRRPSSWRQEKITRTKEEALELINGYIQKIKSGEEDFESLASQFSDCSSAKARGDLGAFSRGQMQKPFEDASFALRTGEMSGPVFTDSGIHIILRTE
# Outline: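 Fluorescence polarization competition: compounds (titration) displace HiFluor-488-labeled Pin1-1b peptide from Pin1 (0.3 uM final) in pH 7.5 HEPES buffer with DTT, 10 min at room temperature; %Activity normalized to no-enzyme wells, curves fitted.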
# [9] = target: Phosphoglycerate kinase, glycosomal (Trypanosoma brucei brucei) (UniProt P07378); test: qHTS Validation Assay to Find Inhibitors of Phosphoglycerate Kinase (AID 504547)
# Chain of Phosphoglycerate kinase, glycosomal (Trypanosoma brucei brucei) (P07378 whole entry, looked up): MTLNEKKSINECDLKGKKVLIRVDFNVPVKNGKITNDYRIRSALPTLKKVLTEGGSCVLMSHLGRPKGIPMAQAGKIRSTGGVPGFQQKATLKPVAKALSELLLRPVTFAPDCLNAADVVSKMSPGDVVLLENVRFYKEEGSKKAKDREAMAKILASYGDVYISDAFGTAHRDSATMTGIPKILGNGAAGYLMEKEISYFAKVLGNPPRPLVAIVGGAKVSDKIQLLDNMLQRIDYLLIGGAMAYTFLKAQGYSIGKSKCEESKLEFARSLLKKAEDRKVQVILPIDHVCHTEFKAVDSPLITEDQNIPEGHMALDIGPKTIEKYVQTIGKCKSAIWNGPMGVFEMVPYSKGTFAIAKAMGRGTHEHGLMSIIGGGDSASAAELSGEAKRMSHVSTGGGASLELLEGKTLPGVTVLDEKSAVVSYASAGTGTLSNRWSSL
# Outline: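 Compounds are pinned into the substrate/PGK mixture, and GAPDH (100nM final) is added to start the reaction by producing 1,3-BPG. After 60 minutes at room temperature, Kinase-Glo Plus is added and luminescence is measured 10 minutes later.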
# [10] = target: phosphoglycerate mutase (Leishmania major) (UniProt Q4Q090); test: qHTS Validation Assay to Find Inhibitors of Phosphoglycerate Mutase (AID 504548); further: series mostly up to about 58 µM
# Chain of phosphoglycerate mutase (Leishmania major) (Q4Q090 1-553): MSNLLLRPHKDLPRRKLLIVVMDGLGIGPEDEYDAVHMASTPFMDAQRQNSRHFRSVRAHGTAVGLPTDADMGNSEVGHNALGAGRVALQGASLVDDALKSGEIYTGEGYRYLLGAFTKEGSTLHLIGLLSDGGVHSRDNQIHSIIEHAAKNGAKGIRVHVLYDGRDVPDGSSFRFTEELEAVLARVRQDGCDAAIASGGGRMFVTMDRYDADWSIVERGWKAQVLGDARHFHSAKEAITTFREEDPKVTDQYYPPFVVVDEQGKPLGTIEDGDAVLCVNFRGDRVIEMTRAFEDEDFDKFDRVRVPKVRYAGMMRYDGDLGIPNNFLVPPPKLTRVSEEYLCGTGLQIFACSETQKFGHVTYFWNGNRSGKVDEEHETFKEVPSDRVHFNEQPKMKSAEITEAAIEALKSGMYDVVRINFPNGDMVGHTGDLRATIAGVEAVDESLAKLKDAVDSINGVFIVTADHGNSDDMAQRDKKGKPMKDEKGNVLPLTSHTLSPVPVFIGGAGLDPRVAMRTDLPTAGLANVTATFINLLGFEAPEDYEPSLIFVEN
# Outline: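 Lm PGAM 1.25nM final; 100 mM TEA pH 7.6, 5 mM MgCl2, 0.01% Tween-20; 45 min RT; Kinase-GloPlus, 10 min; end-point luminescence. Enzyme-free wells as negative controls.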
# [11] = target: Thyrotropin receptor (Homo sapiens) (UniProt P16473); test: qHTS Assay for Antagonists of the Thyroid Stimulating Hormone Receptor (AID 488980); further: series mostly up to about 58 µM
# Chain of Thyrotropin receptor (Homo sapiens) (P16473 whole entry, looked up): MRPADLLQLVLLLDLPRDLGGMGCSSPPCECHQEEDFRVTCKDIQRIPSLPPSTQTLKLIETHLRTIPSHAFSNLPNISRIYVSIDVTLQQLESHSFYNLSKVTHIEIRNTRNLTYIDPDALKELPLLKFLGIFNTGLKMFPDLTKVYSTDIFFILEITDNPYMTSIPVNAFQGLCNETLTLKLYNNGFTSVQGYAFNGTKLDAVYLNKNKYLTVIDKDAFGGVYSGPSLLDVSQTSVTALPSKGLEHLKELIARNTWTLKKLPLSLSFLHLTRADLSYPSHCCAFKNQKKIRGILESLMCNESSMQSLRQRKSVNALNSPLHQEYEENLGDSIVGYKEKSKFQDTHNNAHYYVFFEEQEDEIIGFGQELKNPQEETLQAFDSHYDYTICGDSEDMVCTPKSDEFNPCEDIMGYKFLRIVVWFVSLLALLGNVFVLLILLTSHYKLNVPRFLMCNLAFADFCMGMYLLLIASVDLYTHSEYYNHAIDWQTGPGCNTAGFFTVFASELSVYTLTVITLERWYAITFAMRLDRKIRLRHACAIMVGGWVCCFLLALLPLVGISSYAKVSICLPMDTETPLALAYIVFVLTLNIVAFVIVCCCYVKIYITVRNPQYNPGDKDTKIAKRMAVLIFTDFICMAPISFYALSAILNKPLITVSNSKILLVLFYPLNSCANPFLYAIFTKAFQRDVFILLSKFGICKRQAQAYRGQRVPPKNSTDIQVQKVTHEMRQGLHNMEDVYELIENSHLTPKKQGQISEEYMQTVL
# Outline: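 HEK293 cells transfected with human TSHR, suspended in HEPES-buffered HBSS with 70 uM RO 20-1724, were treated with compounds plus TSH at EC80 (4 nM final). cAMP was measured by competitive HTRF (cryptate anti-cAMP antibody, cAMP-d2 acceptor).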
# [12] = Validation screen for small molecules that induce genotoxicity in human embryonic kidney (HEK293T) cells expressing luciferase-tagged ELG1 (AID 493106)
# Outline: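 In this validation screen, increased ELG1-luciferase signal flags compounds causing genetic stress. HEK293T reporter cells are treated 16 hr (37 °C, 5% CO2), developed with ONE-Glo for 30 min at room temperature, and imaged on a CCD-based reader.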
# [13] = target: ATPase family AAA domain-containing protein 5 (Homo sapiens) (UniProt Q96QE3); test: Validation screen for small molecules that inhibit ELG1-dependent DNA repair in human embryonic kidney (HEK293T) cells expressing luciferase-tagged ELG1 (AID 493107);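 further: cells co-treated with the DNA-damaging agent 5-fluorouridine alongside compound; series mostly up to about 46 µM; inhibitors lower the ELG1-luciferase luminescence signal; nearly all actives have a fitted effect of over 70% in size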
# Outline: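 Compounds reducing 5-fluorouridine-driven ELG1-luciferase signal in HEK293T cells were scored; exposure lasted 16 hr at 37 °C with luminescence detected via ONE-Glo.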
# [14] = target: Galactokinase (Homo sapiens) (UniProt P51570); test: qHTS Validation Assay for Inhibitors of Human Galactokinase (GALK) (AID 493189)
# Chain of Galactokinase (Homo sapiens) (P51570 whole entry, looked up): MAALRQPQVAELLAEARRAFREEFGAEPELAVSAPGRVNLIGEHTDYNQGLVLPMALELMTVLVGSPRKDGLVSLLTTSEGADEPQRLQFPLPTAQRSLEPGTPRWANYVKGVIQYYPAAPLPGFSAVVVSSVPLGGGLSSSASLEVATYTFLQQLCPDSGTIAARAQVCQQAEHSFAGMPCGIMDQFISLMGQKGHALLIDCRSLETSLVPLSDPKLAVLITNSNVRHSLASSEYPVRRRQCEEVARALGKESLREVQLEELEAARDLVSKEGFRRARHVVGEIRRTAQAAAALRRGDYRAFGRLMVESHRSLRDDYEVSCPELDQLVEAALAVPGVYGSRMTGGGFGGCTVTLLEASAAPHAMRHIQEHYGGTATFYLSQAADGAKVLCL
# Outline: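 GALK (5 nM) with 35 uM ATP and 100 uM galactose in HEPES pH8.0, MgCl2, NaCl, DTT, BSA; 1 h at room temperature. Residual ATP read by Kinase-Glo Plus luminescence after 10 min.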
# [15] = Validation screen for small molecules that induce DNA re-replication in SW480 colon adenocarcinoma cells (AID 504364)
# Outline: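 Hoechst-stained SW480 nuclei, imaged at 405 nm excitation after 48 hr compound exposure, were counted for elevated DNA content as the re-replication signal.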
# [16] = target: Ubiquitin carboxyl-terminal hydrolase 1 (Homo sapiens) (UniProt O94782); test: Inhibitors of USP1/UAF1: Pilot qHTS (AID 504865); further: nearly all actives have a fitted effect of over 35% in size; further: potency means the concentration at half of the fitted maximal effect
# Chain of Ubiquitin carboxyl-terminal hydrolase 1 (Homo sapiens) (O94782 whole entry, looked up): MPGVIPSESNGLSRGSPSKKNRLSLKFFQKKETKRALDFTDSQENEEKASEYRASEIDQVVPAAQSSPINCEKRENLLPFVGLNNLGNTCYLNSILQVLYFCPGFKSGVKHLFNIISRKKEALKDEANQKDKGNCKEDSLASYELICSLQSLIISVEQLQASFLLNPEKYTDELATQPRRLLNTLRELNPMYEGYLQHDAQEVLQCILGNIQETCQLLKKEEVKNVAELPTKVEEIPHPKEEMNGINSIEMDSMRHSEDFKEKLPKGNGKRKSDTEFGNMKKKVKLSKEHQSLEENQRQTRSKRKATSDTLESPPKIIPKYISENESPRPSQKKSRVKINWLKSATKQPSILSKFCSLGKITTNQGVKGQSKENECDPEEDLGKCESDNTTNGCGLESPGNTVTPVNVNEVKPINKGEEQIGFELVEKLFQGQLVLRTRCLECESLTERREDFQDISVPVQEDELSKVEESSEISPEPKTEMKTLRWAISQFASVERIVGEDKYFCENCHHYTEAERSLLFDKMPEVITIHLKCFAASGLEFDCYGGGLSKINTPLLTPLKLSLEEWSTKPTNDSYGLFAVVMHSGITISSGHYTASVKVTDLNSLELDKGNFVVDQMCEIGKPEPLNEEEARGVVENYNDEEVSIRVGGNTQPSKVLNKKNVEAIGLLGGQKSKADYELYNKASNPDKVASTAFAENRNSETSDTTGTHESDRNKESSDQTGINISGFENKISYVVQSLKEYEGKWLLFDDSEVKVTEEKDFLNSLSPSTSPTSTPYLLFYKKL
# Outline: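 USP1/UAF1 complex (1nM) preincubated with compound 15 min at room temperature, then Ub-Rho substrate (150nM final) added. Fluorescence read kinetically at 480/540 nm, 6 reads every 60 seconds. Buffer: 50mM HEPES pH 7.8, 0.5mM EDTA, 0.1 mg/ml BSA, 1mM TCEP, 0.01% Tween-20.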
# [17] = target: M-phase phosphoprotein 8 (Homo sapiens) (UniProt Q99549); test: qHTS Validation Assay for Inhibitors for MPP8 Chromodomain Interactions with Methylated Histone Tails (AID 488949); further: nearly all actives have a fitted effect of over 55% in size; further: potency means the concentration at half of the fitted maximal effect
# Chain of M-phase phosphoprotein 8 (Homo sapiens) (Q99549 whole entry, looked up): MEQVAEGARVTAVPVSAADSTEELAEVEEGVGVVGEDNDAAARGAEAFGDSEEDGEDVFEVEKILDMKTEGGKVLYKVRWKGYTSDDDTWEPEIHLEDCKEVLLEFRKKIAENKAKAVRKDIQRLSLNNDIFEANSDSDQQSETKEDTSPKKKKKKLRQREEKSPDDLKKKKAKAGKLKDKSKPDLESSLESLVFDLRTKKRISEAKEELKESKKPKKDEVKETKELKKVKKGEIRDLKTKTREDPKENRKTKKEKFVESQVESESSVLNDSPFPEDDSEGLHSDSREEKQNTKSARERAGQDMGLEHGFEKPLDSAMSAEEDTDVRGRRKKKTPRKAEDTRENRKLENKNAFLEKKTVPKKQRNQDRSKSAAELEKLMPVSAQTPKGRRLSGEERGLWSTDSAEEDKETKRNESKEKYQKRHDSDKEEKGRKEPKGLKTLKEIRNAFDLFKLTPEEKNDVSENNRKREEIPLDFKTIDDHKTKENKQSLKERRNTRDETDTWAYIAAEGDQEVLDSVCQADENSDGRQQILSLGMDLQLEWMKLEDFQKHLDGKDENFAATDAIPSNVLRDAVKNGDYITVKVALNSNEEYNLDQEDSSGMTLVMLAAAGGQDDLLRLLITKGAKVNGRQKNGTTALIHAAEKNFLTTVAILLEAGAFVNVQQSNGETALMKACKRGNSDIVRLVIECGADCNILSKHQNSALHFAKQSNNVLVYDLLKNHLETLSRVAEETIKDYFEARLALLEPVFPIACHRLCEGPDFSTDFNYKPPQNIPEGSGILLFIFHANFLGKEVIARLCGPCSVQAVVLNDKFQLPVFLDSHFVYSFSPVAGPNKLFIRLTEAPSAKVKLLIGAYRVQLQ
# Outline: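 MPP8 (50 nM) was preincubated with biotinylated H3(1-18)K9me3 peptide (50 nM) in PBS pH 7.4, 0.01% Tween-20 for 30 min at room temperature, then with compounds for 30 min; binding was detected by AlphaScreen.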
# [18] = target: Thyrotropin-releasing hormone receptor (Homo sapiens) (UniProt P34981); test: qHTS for Small Molecule Agonists and Allosteric Enhancers of Human TRH Receptor: Validation Screen for Agonists (AID 493127;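 active means calcium activation more than 3 SD above the typical response in the agonist read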;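 further: intracellular calcium rise by fluo-8 fluorescence before TRH EC20 addition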); conditions: TRH receptor agonist cell assay; at 2 µM; stronger effect = higher value
# Outline: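 Kinetic fluorescence assay of agonist-induced calcium release: overnight-plated TRHR cells, room-temperature fluo-8 loading, baseline then compound addition with per-second reads.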
# [19] = Nrf2 qHTS screen for inhibitors: Validation (AID 493153; active means well fitted inhibition curve with a large enough effect in the main read-out, with a control signal flat, not every such curve was filed as active); conditions: Potency: luciferase luminescence; viability change: measured here: cytotoxicity max response
# Outline: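 In this counterscreened reporter format, each well gives two signals: CellTiter-Fluor fluorescence for cytotoxicity and ARE-luciferase luminescence for Nrf2 function. A549 ARE_Fluc cells in 5% FBS OPTI-MEM were exposed to compound titrations for 18-24 h.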
# [20] = target: Transient receptor potential cation channel subfamily V member 1 (Homo sapiens) (UniProt Q8NER1); test: HTS Assay for Compounds that Act as Enhancers of the Vanilloid Receptor 1 (AID 488979)
# Outline: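 TRPV1 cells loaded with Fluo-8 calcium dye; compound added and Ca2+ signal (ex 480/em 520 nm) followed 3 min, then capsaicin at EC20 added and read 2 more min to detect enhancement.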
smiles,measurement,setting,value
COC(=O)C1=C(C)NC(C)=C(C(=O)OC(C)(C)CN(C)CCC(c2ccccc2)c2ccccc2)C1c1cccc([N+](=O)[O-])c1 (configuration not stated),Potency,[1],25.1 µM (active)
same,outcome,[2],inactive
same,Potency,[3],inactive
same,Potency,[4],inactive
same,Potency,[5],inactive
same,outcome,[6],inactive
same,outcome,[7],inactive
same,outcome,[8],inactive
same,outcome,[9],inactive
same,outcome,[10],inactive
Cc1ccc(/C(=C\CN2CCCC2)c2ccccn2)cc1,Potency,[1],inactive
same,outcome,[2],inactive
same,outcome,[11],inactive
same,Potency,[3],inactive
same,Potency,[4],inactive
same,Potency,[5],inactive
same,outcome,[6],inactive
same,Potency,[12],inactive
same,Potency,[13],inactive
same,outcome,[7],inactive
same,outcome,[14],inactive
same,outcome,[15],inactive
same,outcome,[8],inactive
same,outcome,[9],inactive
same,outcome,[10],inactive
same,Potency,[16],inactive
CCNC(=O)N1CCN(CCCC(c2ccc(F)cc2)c2ccc(F)cc2)CC1,Potency,[17],inactive
same,outcome,[2],inactive
same,outcome,[11],inactive
same,Potency,[3],15.8 µM (active)
same,Potency,[4],inactive
same,outcome,[6],inactive
same,Potency,[12],inactive
same,Potency,[13],inactive
same,activation,[18],6.5% (inactive)
same,Potency,[19],inactive
same,viability change,[19],-3.28%
same,outcome,[7],inactive
same,outcome,[14],inactive
same,outcome,[15],inactive
same,outcome,[8],inactive
same,outcome,[9],inactive
same,outcome,[10],inactive
same,Potency,[16],inactive
CN(C)CCCN1c2ccccc2Sc2ccccc21,Potency,[17],inactive
same,outcome,[2],inactive
same,Potency,[4],inactive
same,Potency,[5],5.01 µM (active)
same,outcome,[6],inactive
same,Potency,[12],inactive
same,activation,[18],8% (inactive)
same,outcome,[7],inactive
same,outcome,[14],inactive
same,outcome,[8],inactive
same,outcome,[9],inactive
same,outcome,[10],inactive
same,Potency,[16],inactive
CCOC(=O)C1=C(C)NC(C)=C(C(=O)OC)C1c1cccc([N+](=O)[O-])c1 (configuration not stated),Potency,[17],inactive
same,outcome,[2],inactive
same,outcome,[20],inactive
same,outcome,[11],inactive
same,Potency,[12],inactive
same,activation,[18],-4.62% (inactive)
same,Potency,[19],inactive
same,viability change,[19],9.17%
same,outcome,[7],inactive
same,outcome,[14],inactive
same,outcome,[15],inactive
same,outcome,[8],inactive
same,outcome,[9],inactive
same,outcome,[10],inactive
same,Potency,[16],inactive
Cc1cc(C)c(/C=C2\C(=O)Nc3ccccc32)[nH]1,Potency,[17],7.94 µM (active) and inactive
same,outcome,[2],inactive
same,outcome,[11],inactive
same,Potency,[3],15.8 µM (active)
same,Potency,[4],inactive
same,Potency,[5],inactive
same,outcome,[6],inactive
same,Potency,[12],inactive
same,activation,[18],0.562% (inactive)
same,outcome,[7],inactive
same,outcome,[14],inactive
same,outcome,[15],inactive
same,outcome,[9],inactive
same,outcome,[10],inactive
same,Potency,[16],7.52 µM (active)

# Reference: PubChem BioAssay (NCATS)
